Screening data (PubChem)
This is a sample that favours compounds with a hit; in the whole collection about 19% have one here.
HT1080 IDH1KD tx: HT-1080 IDH1 knockdown cell toxicity (counter line) | HT-1080 IDH1 knockdown viability, ATP luminescence, 48 h | hit rate 2% among 360,000 | Potency, µM (series often up to 46.1 µM), without a hit: top-dose activity, negative = toxicity, usual class: cytotoxic;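 further: potency means the concentration at half of the fitted maximal effect; 0% = DMSO wells and -100% = cell-free medium wells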
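Cytotoxicity counter-line: IDH1KD HT-1080, 48 h, CellTiter-Glo. Curves classed by r2, magnitude and activity.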
HT1080-NT tox: kills 2HG-producing HT-1080-NT fibrosarcoma cells; Potency, µM (series often up to 46.1 µM), for the others: at the top dose activity, negative = less viability, usual class: cytotoxic; AID 686970; HT-1080-NT fibrosarcoma viability, CellTiter-Glo ATP luminescence, 48 h; hit rate 1.6% among 360,000;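 further: NT is the 2HG producing partner of a matched IDH1 knockdown line; potency means the concentration at half of the fitted maximal effect; 0% = DMSO-treated cells and -100% = media-only wells without cells; nearly all actives have a fitted effect of over 55% in size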
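750 cells/well, RPMI + 5% FBS; 2 h settle, compound pin-transfer, 48 h at 37 degrees C. CellTiter-Glo 10 min RT, luminescence. Normalized to DMSO and media-only wells.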
DT40 TDP1 no CPT: qHTS for Inhibitors of human tyrosyl-DNA phosphodiesterase 1 (TDP1): qHTS in cells in absence of CPT | DT40 Tdp1-/- hTDP1 cells, no CPT, ATP luminescence, 48 h | AID 686978, 2013 | Potency, µM (titrated, usually from 46.2 µM), for inactives: top-dose activity change, negative = growth inhibition, hits mostly inhibitors | hit rate 15% among 420,000; further: potency means the concentration at half of the fitted maximal effect; nearly all actives have a fitted effect of over 55% in size
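Stably hTDP1-transfected Tdp1-null chicken DT40 cells were treated with library compounds minus camptothecin and grown for at least 48 hr at 37 °C, after which cellular ATP was quantified by luminescence.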
TDP1 cell CPT: growth inhibition of DT40 Tdp1-/-;hTDP1 cells with camptothecin (screen for TDP1 inhibitors) | chicken DT40 Tdp1-/-;hTDP1 cells + 20 nM CPT, ATP luminescence, 48 h | Potency, µM (series often up to 46.2 µM), for the others: at the highest dose activity change, negative = growth inhibition, most hits filed as inhibitors | hit rate 12% among 420,000 | AID 686979; further: potency means the concentration at half of the fitted maximal effect; nearly all actives have a fitted effect of over 55% in size
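Cell growth measured by CellTiter-Glo luminescence after a minimum 48 h, 37 C compound exposure with 20 nM CPT in Tdp1-knockout DT40 cells stably expressing hTDP1, seeded 400/well; qHTS titration format.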
ELG1 DNA repair: ELG1-dependent DNA repair inhibition; hit rate 2.3% among 330,000; HEK293T ELG1-luciferase reporter, luminescence, 16 h; DNA damage induced by 5-fluorouridine; AID 504467; Potency, µM (highest dose often 46.1 µM), for the others: at the top dose activity change, negative = inhibition, hits mostly inhibitors; further: potency means the concentration at half of the fitted maximal effect; nearly all actives have a fitted effect of over 55% in size
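DMSO vehicle served as the neutral condition. Each well held 2,000 cells given 5-fluorouridine plus compound; after 16 hr at 37 °C/5% CO2, ONE-Glo was added and luciferase measured 30 min later.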
IL-1B inflam inh: blocks inflammasome-driven IL-1 beta release; activity change, % at 57.5 µM; AID 743279; hit rate 4.7% among 360,000; THP-1 LPS/ATP IL-1B secretion, AlphaLISA, 16 h; hits give low values; in the data active means activity change below about -50%; inconclusive means mostly about -30% to -49%
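THP-1 cells pretreated 1 hr with compounds (up to 57.5 uM final), then stimulated with LPS (250 ng/mL final) plus ATP (1.25 mM final); secreted IL-1B measured by AlphaLISA after 16 hr, decreased signal indicating inhibition.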
Active calls of the source: *; [ ] = dose if it differs, or a comment. Unless noted, the call rests on the fitted dose curve; in most records, active means well fitted curve in the direction sought with a large enough effect; inconclusive means small, poorly fitted or top-dose-only effect, or another doubt; inactive means no such curve, though single readings can be large; an effect the other way counts as inactive or inconclusive. Unless noted, on the % scale 0 is the no-effect control and ±100 the full control effect.

What do the screens show for `N#CC1=C(N)Oc2cc(N)ccc2C1c1ccc(F)cc1F` (centres undefined)?
HT1080 IDH1KD tx: inconclusive; HT1080-NT tox: inconclusive; DT40 TDP1 no CPT: inconclusive; TDP1 cell CPT: inconclusive; ELG1 DNA repair: inconclusive; IL-1B inflam inh: -23

Results for O=C(COC(=O)C12CC3CC(CC(O)(C3)C1)C2)Nc1ccc(Cl)c(S(=O)(=O)N2CCOCC2)c1 ?
HT1080 IDH1KD tx: -2%; HT1080-NT tox: -5%; DT40 TDP1 no CPT: inconclusive; TDP1 cell CPT: 29µM*; ELG1 DNA repair: -22%; IL-1B inflam inh: -19

Results for NC(CO)c1csc(Nc2ccc(C(F)(F)F)cn2)n1 (centres undefined) ?
HT1080 IDH1KD tx: -25%; HT1080-NT tox: -15%; DT40 TDP1 no CPT: inconclusive; TDP1 cell CPT: inconclusive; IL-1B inflam inh: -5

Results for Cc1ccc(OCC(=O)Nc2oc(-c3ccccc3)c(-c3ccccc3)c2C#N)cc1 ?
HT1080 IDH1KD tx: inconclusive; HT1080-NT tox: inconclusive; DT40 TDP1 no CPT: 16µM*; TDP1 cell CPT: 21µM*; IL-1B inflam inh: 0

What do the screens show for `Cc1ccc(Cl)cc1N1CCN(S(C)(=O)=O)CC1`?
HT1080 IDH1KD tx: 2%; HT1080-NT tox: -3%; DT40 TDP1 no CPT: -16%; TDP1 cell CPT: -18%; ELG1 DNA repair: -4%; IL-1B inflam inh: -21

Results for Cc1ccc(NC(=O)CN2CCOCC2)c(Br)c1 ?
HT1080 IDH1KD tx: 3%; HT1080-NT tox: -7%; DT40 TDP1 no CPT: -11%; TDP1 cell CPT: 8%; ELG1 DNA repair: inconclusive; IL-1B inflam inh: -2

Results for O=C(NCCNC(=O)c1ccco1)c1ccc(F)cc1 ?
HT1080 IDH1KD tx: 12%; HT1080-NT tox: 16%; DT40 TDP1 no CPT: 7%; TDP1 cell CPT: 8%; ELG1 DNA repair: 17%; IL-1B inflam inh: -6

How did O=C(COC(=O)C1CCC1)NCCc1ccc(Cl)cc1Cl do in these assays?
HT1080 IDH1KD tx: 7%; HT1080-NT tox: 11%; DT40 TDP1 no CPT: 12%; TDP1 cell CPT: -15%; ELG1 DNA repair: inconclusive; IL-1B inflam inh: 5

How did O=C(CNC(=O)c1ccc(Br)o1)NCc1ccc(Cl)cc1 do in these assays?
HT1080 IDH1KD tx: -26%; HT1080-NT tox: -29%; DT40 TDP1 no CPT: -9%; TDP1 cell CPT: inconclusive; ELG1 DNA repair: -1%; IL-1B inflam inh: 4

Results for CCCC(=O)NC(c1ccc(OC)c(OC)c1)c1c(O)ccc2ccccc12 (centres undefined) ?
HT1080 IDH1KD tx: -13%; HT1080-NT tox: 10%; DT40 TDP1 no CPT: -2%; TDP1 cell CPT: -13%; ELG1 DNA repair: 2%; IL-1B inflam inh: -12

What do the screens show for `Cc1nc2cc(-c3ccc(Cl)cc3)nn2c(NCCN(C)C)c1C`?
HT1080 IDH1KD tx: -16%; HT1080-NT tox: inconclusive; DT40 TDP1 no CPT: 7.3µM*; TDP1 cell CPT: 7.3µM*; ELG1 DNA repair: inconclusive; IL-1B inflam inh: -75*

How did C=CCc1ccccc1OCC(O)CNC(C)C (centres undefined) do in these assays?
HT1080 IDH1KD tx: 4%; HT1080-NT tox: -16%; DT40 TDP1 no CPT: -9%; TDP1 cell CPT: -15%; ELG1 DNA repair: -11%; IL-1B inflam inh: -70*

What do the screens show for `O=C(c1ccco1)N1CCC2(CC1)CCN(c1ccncc1)CC2`?
DT40 TDP1 no CPT: 21µM*; TDP1 cell CPT: inconclusive

Results for COCCN(C(=O)COC(=O)c1ccccc1NCc1ccco1)c1c(N)n(Cc2ccccc2)c(=O)[nH]c1=O ?
HT1080 IDH1KD tx: 0%; HT1080-NT tox: -1%; DT40 TDP1 no CPT: -12%; TDP1 cell CPT: inconclusive; ELG1 DNA repair: inconclusive; IL-1B inflam inh: -1

How did CCCOc1ccc(CNC(=O)CN2C(=O)c3cccnc3Oc3ccc(C)cc32)cc1 do in these assays?
DT40 TDP1 no CPT: inconclusive; TDP1 cell CPT: 23µM*

How did O=C(OCc1ccc([N+](=O)[O-])cc1)c1cnc(Cl)c(Cl)c1 do in these assays?
HT1080 IDH1KD tx: 8%; HT1080-NT tox: -6%; DT40 TDP1 no CPT: -6%; TDP1 cell CPT: 3%; ELG1 DNA repair: 0%; IL-1B inflam inh: inconclusive

What do the screens show for `Cc1ccc(-c2csc(N(CCO)CCCn3c(C(F)(F)F)nc4ccccc43)n2)cc1`?
HT1080 IDH1KD tx: -15%; HT1080-NT tox: -14%; DT40 TDP1 no CPT: inconclusive; TDP1 cell CPT: 21µM*; ELG1 DNA repair: inconclusive; IL-1B inflam inh: -3

What do the screens show for `Cc1ccc(CNC(=O)CN(c2cc(C)cc(C)c2)S(=O)(=O)c2c(C)noc2C)cc1`?
DT40 TDP1 no CPT: inconclusive; TDP1 cell CPT: -28%

What do the screens show for `CCC(=O)N1CCCC(C(=O)Nc2nc3ccccc3[nH]2)CC1` (centres undefined)?
HT1080 IDH1KD tx: 20%; HT1080-NT tox: 23%; DT40 TDP1 no CPT: -4%; TDP1 cell CPT: -5%; IL-1B inflam inh: 18

What do the screens show for `O=C(CN1CCN(Cc2ccccc2)CC1)N/N=C/c1ccc(Br)s1`?
HT1080 IDH1KD tx: inconclusive; HT1080-NT tox: inconclusive; DT40 TDP1 no CPT: inconclusive; TDP1 cell CPT: inconclusive; ELG1 DNA repair: 9.2µM*; IL-1B inflam inh: -19

How did O=C(CNC(=O)c1ccco1)NNC(=O)c1cccc(Cl)c1 do in these assays?
HT1080 IDH1KD tx: 7%; HT1080-NT tox: 12%[9.24 µM]; DT40 TDP1 no CPT: 0%; TDP1 cell CPT: -2%; ELG1 DNA repair: 0%; IL-1B inflam inh: 29

How did CCn1cc(C(=O)NCc2ccc3c(c2)OCO3)c(=O)c2cc(S(=O)(=O)N3CCOCC3)ccc21 do in these assays?
HT1080 IDH1KD tx: -14%; HT1080-NT tox: -7%; DT40 TDP1 no CPT: -17%; TDP1 cell CPT: -41%; ELG1 DNA repair: inconclusive; IL-1B inflam inh: inconclusive

How did Cc1ccccc1-n1c(CSC(=N)N)nc2ccccc2c1=O do in these assays?
HT1080 IDH1KD tx: 3%; HT1080-NT tox: 9%; DT40 TDP1 no CPT: inconclusive; TDP1 cell CPT: 21µM*; ELG1 DNA repair: -13%; IL-1B inflam inh: 0

How did COc1ccccc1CN1C[C@@H]2C[C@@H](c3ccc(C)c(C)c3)N3CCC[C@@]23C1=O do in these assays?
HT1080 IDH1KD tx: -21%; HT1080-NT tox: -28%; DT40 TDP1 no CPT: 16µM*; TDP1 cell CPT: 15µM*; ELG1 DNA repair: inconclusive; IL-1B inflam inh: -17

What do the screens show for `Cc1cc2c(cc1C)-c1nnnn1C(N1CCC(Cc3ccccc3)CC1)C(=O)N2` (centres undefined)?
HT1080 IDH1KD tx: inconclusive; HT1080-NT tox: inconclusive; DT40 TDP1 no CPT: 9.2µM*; TDP1 cell CPT: 15µM*; IL-1B inflam inh: -1

What do the screens show for `Cc1cccc(N2CCN(C(=O)CCCn3c(=O)c4cccn4c4cccnc43)CC2)c1C`?
HT1080 IDH1KD tx: inconclusive; HT1080-NT tox: inconclusive; DT40 TDP1 no CPT: 18µM*; TDP1 cell CPT: inconclusive; ELG1 DNA repair: 16µM*; IL-1B inflam inh: -24
